Experiment [1] addresses Retinoic acid receptor RXR-alpha (Homo sapiens) (UniProt P19793). Put plainly: qHTS assay to identify small molecule agonists of the RXR signaling pathway (AID 1159527; calls by dose curve; further: nearly all actives have a fitted effect of over 35% in size). The method in brief: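 Read-out: beta-lactamase FRET ratio (405 nm excitation, 460 and 530 nm emission) after 2 hr substrate loading at room temperature. Cells were RXR-alpha-UAS-bla HEK 293T treated with compounds for 16 hr in 2% charcoal-stripped FBS medium.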
(In general: qHTS replaces the single test concentration by a dilution series.)

The nature of experiment [2]: qHTS assay to identify small molecule agonists of the RXR signaling pathway - cell viability counter screen (AID 1159529). Further: series mostly up to about 77 µM; nearly all actives have a fitted effect of over 50% in size. A digest of the protocol:
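HEK 293T RXRa-bla cells, 2% CS-FBS; 5 h settle; cpd 16 h 37 C, 5% CO2; CellTiter-Glo 30 min RT, luminescence. Tetraoctyl ammonium bromide as positive control.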

The nature of experiment [3]: qHTS assay to identify small molecule antagonists of the retinoid acid receptor (RAR) signaling pathway - cell viability counter screen (AID 1159551). Further: nearly all actives have a fitted effect of over 35% in size. A digest of the protocol: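 Cytotoxicity counter screen: ATP content quantified by CellTiter-Glo luminescence in C3RL4 cells treated 6 hr at 37 C with compound and retinol (1 uM final). Cells plated at 1,000/well and cultured overnight before dosing.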

Experiment [4] can be described thus: qHTS assay to identify small molecule antagonists of the retinoic acid receptor (RAR) signaling pathway (AID 1159552; further: nearly all actives have a fitted effect of over 50% in size). The method in brief:
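Cells of the C3RL4 line were seeded, incubated overnight, then dosed with compounds in DMSO followed immediately by retinol (1 uM final). Six hours later luciferase detection reagent went in; signal was measured after 30 min at RT.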

A short description of experiment [5]: qHTS assay to identify small molecule agonists of the retinoic acid receptor (RAR) signaling pathway (AID 1159553). Further: potency means the concentration at half of the fitted maximal effect. The method in brief:
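Luminescence was measured 30 min after luciferase reagent addition at room temperature. Before that, C3RL4 reporter cells (1,000 per well, plated overnight) were treated with compound for 6 hr at 37 C and 5% CO2.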

Experiment [6] can be described thus: qHTS assay to identify small molecule antagonists of the estrogen related receptor (ERR) signaling pathway from Tox21 library - cell viability counter screen (AID 1224834). Further: nearly all actives have a fitted effect of over 30% in size. The method in brief: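 CellTiter-Fluor fluorescence, read after 30 min at 37 C, measures viability of ERR cells. Cells plated at 2,000/well and incubated 6 h before pin-tool compound addition, then exposed 17.5 hours at 37 C.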

Experiment [7] concerns the target Luciferin 4-monooxygenase (Photinus pyralis) (UniProt P08659). Briefly: qHTS assay to identify small molecule inhibitors of firefly luciferase (AID 1224835). Further: nearly all actives have a fitted effect of over 25% in size. Further: potency means the concentration at half of the fitted maximal effect. The method in brief: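 Biochemical qHTS: compounds run as interplate titrations against purified firefly enzyme, with D-luciferin and ATP each at its KM concentration. Light output recorded by CCD imaging.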

Experiment [8] in a line: qHTS assay to identify small molecule agonists of the constitutive androstane receptor (CAR) signaling pathway - cell viability counter screen (AID 1224836). Further: series mostly up to about 92 µM; nearly all actives have a fitted effect of over 45% in size. The method in brief:
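HepG2-CYP2B6-hCAR, 2500 cells/well, 4 h pre-incubation; cpd 15 conc + PK11195 0.75 uM final; 23 h, 37 C/5% CO2; CellTiter-Fluor, fluorescence.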

Experiment [9] is described as follows: qHTS assay to identify small molecule antagonists of the constitutive androstane receptor (CAR) signaling pathway - cell viability counter screen (AID 1224837). Further: series mostly up to about 92 µM; nearly all actives have a fitted effect of over 45% in size. A digest of the protocol:
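Cytotoxicity counter-screen: CellTiter-Fluor fluorescence after 23 h compound exposure (15-point qHTS) in double-stable HepG2-CYP2B6-hCAR cells, with 50 nM CITCO added.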

Experiment [10] concerns the target Nuclear receptor subfamily 1 group I member 3 (Homo sapiens) (UniProt Q14994). Briefly: qHTS assay to identify small molecule antagonists of the constitutive androstane receptor (CAR) signaling pathway (AID 1224838).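 Further: HepG2 cells stably expressing hCAR with CYP2B6 luciferase reporter stimulated by CITCO; nearly all actives have a fitted effect of over 40% in size.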 A digest of the protocol: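 Antagonism measured as luciferase signal (ONE-Glo, 30 min, room temperature) in CAR-stimulated cells: HepG2-CYP2B6-hCAR double-stable line exposed 24 hr at 37 C to compound in a 15-point series plus 50 nM CITCO.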

The target is the same in experiment [11]. Put plainly: qHTS assay to identify small molecule agonists of the constitutive androstane receptor (CAR) signaling pathway (AID 1224839). Further: nearly all actives have a fitted effect of over 15% in size. Further: potency means the concentration at half of the fitted maximal effect. A digest of the protocol: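 HepG2-CYP2B6-hCAR cells, 2500/well, 4 h pre-incubation; compounds 15 conc.; PK11195 0.75 uM final; 24 h, 37 C/5% CO2; ONE-Glo luciferase read.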
A short description of experiment [12]: qHTS assay to identify small molecule antagonists of the estrogen related receptor signaling pathway with the pleiotropic PPARgamma coactivator (PGC) from Tox21 10K library - cell viability counter screen (AID 1224840; active means well fitted cell-killing curve with a large enough effect in the repeat runs, not every such curve was filed as active; further: nearly all actives have a fitted effect of over 40% in size). The method in brief: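 Counter-screen for cytotoxicity: after 17.5 h compound exposure at 37 C, CellTiter-Fluor reagent added to PGC/ERR cells for 30 min and fluorescence read. Cells were seeded at 2,000 per well 6 h before dosing.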

Experiment [13] is described as follows: qHTS assay to identify small molecule antagonists of the estrogen related receptor signaling pathway with the pleiotropic PPARgamma coactivator (PGC) from Tox21 10K library (AID 1224841; call rule not given here; further: series mostly up to about 92 µM; actives are mostly falling curves and most rising ones were filed inactive; nearly all actives have a fitted effect of over 50% in size). A digest of the protocol:
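Luminescence (One-Glo, 30 min at room temperature) after 18 h compound treatment at 37 C of PGC/ERR reporter cells plated at 2,000 cells/well and settled 6 h beforehand.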

Experiment [14] is described as follows: qHTS assay to identify small molecule agonists of the estrogen related receptor signaling pathway with the pleiotropic PPARgamma coactivator (PGC) from Tox21 10K library (AID 1224842). Further: nearly all actives have a fitted effect of over 15% in size. A digest of the protocol:
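PGC/ERR reporter cell line, 2,000 cells per well, incubated 6 h at 37 C before 23 nL compound in DMSO was added. After 18 h at 37 C, One-Glo luminescence read following 30 min at room temperature.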

The values that follow come from PubChem BioAssay (Tox21).

The structures appear in SMILES notation. Records with an inconclusive call do not appear. More than one record can exist for a structure, and the calls need not agree. Active and inactive are the calls of the source. Unless noted, the call rests on the fitted dose curve; in most records, active means well fitted curve in the direction sought with a large enough effect in the repeat runs; inconclusive means weak or mixed curves; inactive means no such curve, though single readings can be large; an effect the other way counts as inactive or inconclusive.

Luciferin 4-monooxygenase (Photinus pyralis), sequence (P08659 whole entry, looked up): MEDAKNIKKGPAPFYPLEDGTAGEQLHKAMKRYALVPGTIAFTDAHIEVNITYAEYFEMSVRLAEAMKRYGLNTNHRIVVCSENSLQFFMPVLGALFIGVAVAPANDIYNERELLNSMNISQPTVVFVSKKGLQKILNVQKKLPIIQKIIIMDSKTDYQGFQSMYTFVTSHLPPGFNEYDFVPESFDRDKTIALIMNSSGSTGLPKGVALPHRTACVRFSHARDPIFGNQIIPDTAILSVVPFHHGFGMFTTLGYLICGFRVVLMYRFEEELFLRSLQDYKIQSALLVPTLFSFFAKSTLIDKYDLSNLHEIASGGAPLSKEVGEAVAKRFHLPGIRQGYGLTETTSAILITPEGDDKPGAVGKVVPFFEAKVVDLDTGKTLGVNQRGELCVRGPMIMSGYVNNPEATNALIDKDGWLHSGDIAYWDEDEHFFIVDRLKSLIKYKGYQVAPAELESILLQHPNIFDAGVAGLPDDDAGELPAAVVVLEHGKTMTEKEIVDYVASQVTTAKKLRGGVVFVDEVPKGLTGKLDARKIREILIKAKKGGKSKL
Retinoic acid receptor RXR-alpha (Homo sapiens), sequence (P19793 whole entry, looked up): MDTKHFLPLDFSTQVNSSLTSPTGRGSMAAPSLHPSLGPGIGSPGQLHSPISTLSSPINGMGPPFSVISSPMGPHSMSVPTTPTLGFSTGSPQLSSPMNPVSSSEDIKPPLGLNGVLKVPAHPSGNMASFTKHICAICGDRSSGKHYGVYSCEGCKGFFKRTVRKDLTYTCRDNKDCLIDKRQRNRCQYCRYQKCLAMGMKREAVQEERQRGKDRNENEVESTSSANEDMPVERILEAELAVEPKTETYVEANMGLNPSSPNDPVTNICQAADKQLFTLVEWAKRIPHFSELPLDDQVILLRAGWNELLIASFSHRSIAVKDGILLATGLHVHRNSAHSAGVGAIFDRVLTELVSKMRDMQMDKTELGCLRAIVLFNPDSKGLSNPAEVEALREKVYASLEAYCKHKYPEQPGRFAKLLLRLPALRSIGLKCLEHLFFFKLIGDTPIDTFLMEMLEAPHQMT
Nuclear receptor subfamily 1 group I member 3 (Homo sapiens), sequence (Q14994 whole entry, looked up): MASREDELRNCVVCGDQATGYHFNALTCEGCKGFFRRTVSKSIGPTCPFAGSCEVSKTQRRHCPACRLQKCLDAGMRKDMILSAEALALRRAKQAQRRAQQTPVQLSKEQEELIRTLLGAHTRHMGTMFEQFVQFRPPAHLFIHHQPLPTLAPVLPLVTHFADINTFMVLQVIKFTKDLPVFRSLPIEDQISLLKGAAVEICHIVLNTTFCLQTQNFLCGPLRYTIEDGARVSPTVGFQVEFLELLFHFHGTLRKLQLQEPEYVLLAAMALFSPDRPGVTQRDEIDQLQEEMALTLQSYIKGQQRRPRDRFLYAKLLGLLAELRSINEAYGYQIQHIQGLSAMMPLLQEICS

For `CC(CN(CCN(CC(C)OCCO)CC(C)OCCO)CC(C)OCCO)OCCO` (centres undefined), the Potency entry in experiment [1], in experiment [2], in [3], in experiment [4], in experiment [5] and in experiment [6] was “inactive” each time. Further, the Potency result in experiment [7], in experiment [8] and in experiment [9] was “inactive” throughout.

Turning to `CC(C(=O)O)c1ccc(C(=O)c2cccs2)cc1` (centres undefined), the Potency entry in experiment [1], in experiment [2], in [3], in experiment [4], in [5] and in experiment [6] was “inactive” throughout. The Potency entry in experiment [7], in experiment [9], in [10] and in experiment [11] was “inactive” in each case.

On to `FC(F)(F)C(F)(F)C(F)(F)C(F)(F)CCI`, for which the Potency result in [1], in experiment [2], in experiment [3], in experiment [4], in experiment [5] and in [6] was “inactive” throughout. Also, the Potency result in experiment [7], in experiment [9], in [10] and in [11] was “inactive” throughout.

As for `BrC(Br)C(Br)Br`, the Potency result in experiment [1], in experiment [2], in experiment [3], in [4], in [5] and in experiment [6] was “inactive” each time. For the same molecule, the Potency entry in experiment [8], in experiment [9], in [10] and in [12] was “inactive” each time.

On to `CCOCCC(=O)OCC`, for which the Potency entry in [1], in [2], in experiment [3], in [4], in experiment [5] and in experiment [6] was “inactive” throughout. The Potency result in [7], in experiment [9], in experiment [10], in experiment [11] and in [12] was “inactive” each time.

Regarding `CNc1c2c(nn1C)CCCC2`, the Potency result in experiment [1], in experiment [2], in [3], in [4], in [5] and in experiment [6] was “inactive” throughout. The Potency entry in [7], in [8], in [9] and in experiment [12] was “inactive” throughout.

As to `O=S(=O)(Cl)c1c(Cl)cccc1Cl`, the Potency entry in [1], in experiment [2], in experiment [3], in [4], in experiment [5] and in [7] was “inactive” throughout. Besides, the Potency entry in [8], in experiment [9], in [10] and in experiment [12] was “inactive” in each case.

With `COc1ccc(N)c([N+](=O)[O-])c1`, the Potency result in experiment [1], in experiment [2], in experiment [3], in [4], in experiment [5] and in experiment [7] was “inactive” in each case. In addition, the Potency entry in experiment [8], in experiment [9] and in experiment [10] was “inactive” each time.

Take `C=Cc1ccc(OC(C)=O)cc1`: the Potency result in experiment [1], in experiment [2], in experiment [3], in experiment [4], in experiment [5] and in [6] was “inactive” in each case. In addition, the Potency result in experiment [7], in [9], in [10], in experiment [11], in experiment [12] and in experiment [13] was “inactive” in each case. Further, in experiment [14], the Potency entry was “inactive”.

For `CCOc1ncc(F)c(=O)[nH]1`, the Potency result in [1], in experiment [2], in [3], in [4], in experiment [5] and in [6] was “inactive” in each case. For the same molecule, the Potency result in [7], in [8], in experiment [9] and in experiment [12] was “inactive” in each case.

Turning to `CC(=O)N[C@@H](Cc1ccc(O)cc1)C(=O)O`, the Potency entry in [1], in experiment [2], in [3], in [4], in [5] and in [6] was “inactive” throughout. In addition, the Potency entry in experiment [7], in [9], in [10], in experiment [12], in [13] and in experiment [14] was “inactive” throughout.

`CC(C)(C)NCC(O)COc1cccc2c1C[C@H](O)[C@H](O)C2` (some centres undefined): the Potency result in experiment [1], in experiment [2], in [3], in experiment [4], in experiment [5] and in [7] was “inactive” throughout. In addition, the Potency result in [8] and in [9] was “inactive” throughout.

In the case of `COC(OC)OC`, the Potency entry in [1], in experiment [2], in [3], in [4], in [5] and in experiment [6] was “inactive” each time. Moreover, the Potency result in experiment [7], in experiment [9], in experiment [10], in [11] and in experiment [12] was “inactive” in each case.

Take `O=C(O)CCS`: the Potency result in [1], in experiment [2], in [3], in experiment [4], in [5] and in [6] was “inactive” throughout. For the same molecule, the Potency result in experiment [7], in experiment [8], in [9], in experiment [10], in [12] and in experiment [13] was “inactive” throughout. The Potency entry in [14] was “inactive”.

As for `CCC(CO)(CO)[N+](=O)[O-]`, the Potency result in experiment [1], in experiment [2], in [3], in experiment [4], in experiment [5] and in [6] was “inactive” throughout. For the same molecule, the Potency result in [7], in experiment [8], in experiment [9], in experiment [10], in [12] and in [13] was “inactive” each time. Besides, the Potency result in [14] is “inactive”.

Regarding `O=C(O)c1ccc(O)cc1O`, the Potency entry in [1], in [2], in experiment [3], in [4], in experiment [5] and in [6] was “inactive” each time. In addition, the Potency result in experiment [7], in experiment [9], in experiment [10], in experiment [13] and in experiment [14] was “inactive” throughout.

Turning to `CC(C)(C)S`, the Potency result in [1], in experiment [2], in experiment [3], in experiment [4], in [5] and in [7] was “inactive” in each case. Moreover, the Potency entry in [8], in experiment [9], in experiment [13] and in experiment [14] was “inactive” each time.

In the case of `COC(=O)CC(C(C)=O)C(=O)OC` (centres undefined), the Potency entry in experiment [1], in experiment [2], in experiment [3], in experiment [4], in experiment [5] and in experiment [6] was “inactive” throughout. Besides, the Potency entry in [7], in experiment [9], in experiment [10] and in experiment [12] was “inactive” in each case.

Consider `CCC(CO)(CO)CO`, for which the Potency entry in experiment [1], in experiment [2], in [3], in experiment [4], in experiment [5] and in [6] was “inactive” throughout. For the same molecule, the Potency result in [7], in experiment [8], in experiment [9] and in experiment [12] was “inactive” in each case.

Turning to `COc1ccc2nc(S(=O)Cc3ncc(C)c(OC)c3C)[nH]c2c1` (centres undefined), the Potency entry in experiment [1], in experiment [2], in experiment [3], in [4], in experiment [8] and in experiment [9] was “inactive” in each case. Besides, the Potency entry in experiment [10] and in experiment [12] was “inactive” each time. For the same molecule, the Potency in experiment [5] is 67.8 µM (active); in [7], 31.3 µM (active) and inactive; in experiment [11], 60.4 µM (active) and inactive.

Take `CCC(C)(C)C(=O)O`: the Potency entry in experiment [1], in experiment [2], in experiment [3], in [4], in [5] and in experiment [7] was “inactive” in each case. Also, the Potency result in [8], in [9], in experiment [10], in experiment [11] and in experiment [12] was “inactive” in each case.

Turning to `CC1CCC(C(C)CS)CC1S` (centres undefined), the Potency entry in [1], in experiment [2], in experiment [3], in [4], in experiment [5] and in [6] was “inactive” throughout. The Potency result in experiment [7], in experiment [8], in experiment [9], in experiment [12] and in [13] was “inactive” throughout.

Turning to `CCCCCC`, the Potency entry in [1], in experiment [2], in experiment [3], in experiment [4], in experiment [5] and in experiment [6] was “inactive” throughout. In addition, the Potency result in experiment [8], in [9], in [10], in experiment [11] and in [12] was “inactive” in each case.
